The panel holds about 83,000 compounds, 20% with a hit somewhere; the sample as a whole holds those more often.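 For each line, cells grew in 96-well plates with the test compound present at a single concentration for 48 hours.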 A number with no mark means an inactive call. Calls of active or inactive are those of the source. The calls were made as follows: active = growth percent below 10; inactive = the rest.
Experiments:
Experiment in all cases: NCI-60 one-dose screen, 48 h (100 = growth as untreated, 0 = no growth, -100 = all killed)
[1] = test system: SR leukemia; details: 10 µM unless noted
[2] = test system: RPMI-8226 leukemia; details: 10 µM unless noted
[3] = test system: OVCAR-8 ovarian; details: 10 µM unless noted
[4] = test system: OVCAR-5 ovarian; details: 10 µM unless noted
[5] = test system: OVCAR-4 ovarian; details: 10 µM
[6] = test system: IGROV1 ovarian; details: 10 µM unless noted
[7] = test system: OVCAR-3 ovarian; details: 10 µM unless noted
[8] = test system: HS 578T breast; details: 10 µM unless noted
[9] = test system: NCI/ADR-RES ovarian; details: 10 µM unless noted
[10] = test system: T-47D breast; details: 10 µM unless noted
[11] = test system: BT-549 breast; details: 10 µM unless noted
[12] = test system: MDA-MB-435 melanoma; details: 10 µM unless noted
[13] = test system: SW-620 colon; details: 10 µM unless noted
[14] = test system: MCF7 breast; details: 10 µM unless noted
[15] = test system: HCT-116 colon; details: 10 µM unless noted
[16] = test system: HCC-2998 colon; details: 10 µM unless noted
[17] = test system: KM12 colon; details: 10 µM unless noted

Structure (SMILES)	growth [1]	growth [2]	growth [3]	growth [4]	growth [5]	growth [6]	growth [7]	growth [8]	growth [9]	growth [10]	growth [11]	growth [12]	growth [13]	growth [14]	growth [15]	growth [16]	growth [17]
Cn1cc(-c2nnc(-c3cn(C)c4ncc(Br)cc34)o2)c2ccccc21	52.7%	88.5%	93.4%	93.4%	90.3%	65.8%	88.2%	89.6%	68.9%	62%	95.2%	27.4%	83.6%	44.7%	98%	95.9%	56.3%
CC(C)(C)c1cc(C(=O)Nc2cc3ccccc3cc2C(=O)NCCN)cc(C(C)(C)C)c1	-58.9% (active)	-47.8% (active)	-37.1% (active)	-58.4% (active)	-81.6% (active)	-55% (active)	-96% (active)			-69% (active)	82.2%	-88.3% (active)	-66.4% (active)	-85.6% (active)	-91.8% (active)	-86.5% (active)	-94.5% (active)
Cn1cc(-c2nnc(-c3cn(C)c4ncc(Br)cc34)s2)c2cc(Br)ccc21	100%	87.4%	96.1%	88.6%	93.8%	73.9%	100%	89.3%	102%	67.6%	96.2%	92.1%	96.4%	74.1%	96.4%	103%	94.6%
COc1ccc(NCc2cn(-c3ccc(C(=O)O)cc3)nc2-c2ccc(C(=O)O)cc2)cc1C(F)(F)F	131%	88.4%	103%	93.3%	93.3%	99.7%	105%	83.2%	105%	92.7%	98%	101%	97.2%	96.1%	104%	104%	102%
COc1ccc(/C=C2\N=C(Nc3ccccc3)N(NC(=O)c3ccccn3)C2=O)cc1	95.2%	88.2%	100%	122%	90%	95.7%	105%	95.3%	97%	63.6%	94.1%	98.7%	102%	87.5%	90.1%	105%	96.1%
Cn1cc(-c2noc(C(=O)c3cn(C)c4ncc(Br)cc34)n2)c2ccccc21	95.6%	84.6%	101%	90.2%	100%	87.8%	106%	99.7%		99.7%	98%	99.9%	96.5%	90.5%	99.6%	108%	96.7%
CCOC(=O)c1nn(C2CCCCO2)c2ccc(NC(=O)CSc3nc4ccccc4c(=O)[nH]3)cc12 (centres undefined)	113%	101%	98.1%	115%	100%	101%	106%	51.6%		99.1%	89.6%	107%	105%	92.1%	101%	115%	102%
CCCCCCSc1ncnc2nc[nH]c12	85.2%	84.8%	95.5%	98.9%	88.4%	82.6%	103%	102%	91.3%	73.1%	82.6%	84.9%		94.6%	85.1%	93.5%	86%
CC(C)(C)OC(=O)N1C=C/C(=C\Cn2cc(-c3ccccc3)nn2)CC1	57.9%	62.9%	74.9%	104%	18%	82.7%	86.6%			41.1%	58.1%	85.2%	93.8%	65.5%	74.1%	88.4%	88.9%
COc1cc(-c2cc(-c3ccc(Nc4ncnc5cc(Cl)ccc45)cc3)nc(N3CCCCC3)n2)cc(OC)c1OC	90.9%	109%	88.9%	96.1%	106%	90.5%	107%	98.7%	104%	91.3%	84%	106%	97.7%	86.6%	103%	114%	97.8%
Cc1cccc(C[C@H](NC(=O)Nc2ccc(C)cc2F)C(=O)N[C@@H]2C(=O)N3C[C@H](O)C[C@H]3C(=O)N3CCN(C)C[C@H]3C(=O)N[C@@H](C)C(=O)N3C[C@H](C)C[C@H]3C(=O)O[C@H]2C)c1	34.5%	28.2%	50.8%	42.7%	12.9%	52.3%	24.4%	50.8%		25.9%	22.1%	21.8%	47.6%	26.7%	14.8%	35.7%	43.7%
CCc1ccc(C2=C/C(=C/c3ccccc3)C(=O)N2CCc2ccc(S(N)(=O)=O)cc2)cc1	96.9%	110%	100%	109%	103%	91.4%	109%	97.5%		97.8%	100%	110%	106%	96.3%	103%	109%	104%
CCOC(=O)n1cc(C2=C(c3ccc(OC)c(OC)c3)COC2=O)c2ccccc21	18.1%	27.9%	25.5%	50.1%	35.3%	18.2%	-42.6% (active)		8.29% (active)	48.8%	0.425% (active)	-18.4% (active)	26.5%	14.9%	4.07% (active)	19.2%	2.26% (active)
CCCCCn1c(C)cc(/C=C\c2ccc3cc(C)ccc3[n+]2C)c1C	9.57% (active)	-43.5% (active)	-69.5% (active)	12%	-8.22% (active)	-84% (active)		-24.4% (active)	59.1%	-49.1% (active)	-29.9% (active)	-90.2% (active)	-35.9% (active)	-18.2% (active)	-34.4% (active)	-70.1% (active)	-72.4% (active)
CCCc1cc2cc(-n3nc(C)c4c3CC(C)(C)CC4=O)cc(NC3CCSCC3)c2c(=O)[nH]1	33.8%	49.9%	79%	97%	97.5%	74.1%	87%	79.2%	82.2%	54.7%	61.5%	26.5%	32.4%	36.5%	19.8%	46.9%	41.7%
c1cc2ccc3cc2cc1CNCCN1CCNCc2ccc4ccc(cc4c2)CNCCN(CCNC3)CCNCc2ccc3ccc(cc3c2)CNCC1	10.1%	7.69% (active)	69.3%	0.497% (active)	-7.14% (active)	21.9%	-1.21% (active)	48.4%		-6.97% (active)	97.3%	-5.25% (active)		-5.39% (active)	5.35% (active)	19.2%	-15.5% (active)
